According to publication PMC7819943, “Rice protein-binding microarrays: a tool to detect cis-acting elements near promoter regions in rice”:
Over roughly 39,000 sequences, “fluorescence intensity (a.u.)” has its median near 4,300; the highest 2% begin near 39,000. The sample holds the highest values, similar sequences and a random draw of the others, so the mix is not that of the screen.

biological target: T1, OsSMF1 (Oryza sativa, UniProt Q6ZLB0 1-436); experiment: protein-binding microarray (RPBM); PBS, 2% BSA, 51.3 ng/ul salmon testes DNA, 50 uM zinc acetate, 200 nM TF, 25 C, 1 h; high values mean tight binding; settings: protein: recombinant; tags: N-terminal polyhistidine and DsRed monomer fusion (pET32a); chain copies: 2; label: CyDye5-dUTP incorporated in the synthesized complementary strand; 3' TTTTT single-stranded linker to array surface; dsDNA, one strand shown
T1 sequence: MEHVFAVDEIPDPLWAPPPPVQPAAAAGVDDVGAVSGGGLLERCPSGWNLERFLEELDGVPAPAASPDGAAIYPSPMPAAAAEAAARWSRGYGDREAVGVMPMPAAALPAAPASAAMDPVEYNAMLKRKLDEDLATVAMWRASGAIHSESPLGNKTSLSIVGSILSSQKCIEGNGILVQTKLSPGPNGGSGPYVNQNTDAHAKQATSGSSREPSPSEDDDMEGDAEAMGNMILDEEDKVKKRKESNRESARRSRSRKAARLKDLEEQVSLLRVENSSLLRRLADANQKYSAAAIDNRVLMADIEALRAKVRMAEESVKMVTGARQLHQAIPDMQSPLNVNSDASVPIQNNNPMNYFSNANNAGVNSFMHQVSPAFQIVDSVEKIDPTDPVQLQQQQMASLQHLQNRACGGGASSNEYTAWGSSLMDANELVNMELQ
Outline: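 A custom Agilent array was converted to double-stranded form by primer extension with Cy5-dUTP and blocked with 2% BSA. Protein at 200 nM in PBS with 2% BSA, salmon testes DNA and 50 µM zinc acetate was applied for 1 h at 25 °C, followed by washing. The proteins were polyhistidine–DsRed N-terminal fusions of transcription factors, expressed in E. coli BL21-CodonPlus and Ni–NTA-purified. The binding signal is per-feature fluorescence intensity (arbitrary units) from an Axon 4000B scanner.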

Row | Sequence | binding signal
1 | ATAATGAAAATGAGAATTCATGCCAGCTCTGCAAAGTGGACGGAGTCACCTAGTGCAG | 4780 fluorescence intensity (a.u.)
2 | ATGGGGAATCTGGCACCTTTGGCTACTGGTGATTCAGTGTCGGAGTCACCTAGTGCAG | 3510 fluorescence intensity (a.u.)
3 | GGCCGCGTAGGCGCCACATCAGCCAAAACCACCATCAAAACGGAGTCACCTAGTGCAG | 4590 fluorescence intensity (a.u.)
4 | AGCAAAGCTGCCAGAGCACGGCACAGCACACAGGTGACGGCGGAGTCACCTAGTGCAG | 3450 fluorescence intensity (a.u.)
5 | TCCCCAAGTCAGTCAATGCCATCACTGTCATCTGCTCTCACGGAGTCACCTAGTGCAG | 3200 fluorescence intensity (a.u.)
6 | TCTTTAGTCCCGGTTCCTATTTAAACCGGGATTATTGTGGCGGAGTCACCTAGTGCAG | 47900 fluorescence intensity (a.u.)
7 | TTCCAACACTAGGATGGTATATGAACCACCAGGATACAAACGGAGTCACCTAGTGCAG | 41800 fluorescence intensity (a.u.)
8 | GGGTGAAGCGTCGCGCGGCGCGCCGTGGCGTGGCGTGGCGCGGAGTCACCTAGTGCAG | 6090 fluorescence intensity (a.u.)
9 | TTTTCCAACTTACCTCCTTCATTTTCCACGCGCACATTTTCGGAGTCACCTAGTGCAG | 65500 fluorescence intensity (a.u.)
10 | CCTTTTCCGCTTTAAAACACCACACAGTGACACACACACCCGGAGTCACCTAGTGCAG | 5500 fluorescence intensity (a.u.)
11 | CCGCCACCCGCTGCCCGGGGAGCTCCGCCTTCACCTCCGCCGGAGTCACCTAGTGCAG | 7820 fluorescence intensity (a.u.)
12 | CAATTATCCGCAACGTATGGCTAGCTCAACCCTACTGTAACGGAGTCACCTAGTGCAG | 3270 fluorescence intensity (a.u.)
13 | TTGCAGTGCCACCTCACCGCCACGTAGGATGATGACTAAGCGGAGTCACCTAGTGCAG | 25800 fluorescence intensity (a.u.)
14 | TAATTGTGATCAAAATTGTAACAAATGCACGGTCATTAAGCGGAGTCACCTAGTGCAG | 3320 fluorescence intensity (a.u.)
15 | ACAGTACTTGGCTGTAGCGGGCATCTTGTCCTGGCATGTGCGGAGTCACCTAGTGCAG | 3600 fluorescence intensity (a.u.)
16 | CTCTCCTCCTTTCTTCTCCAAGTCAACAGTTCCTACGCTACGGAGTCACCTAGTGCAG | 3360 fluorescence intensity (a.u.)
17 | ACAGCAAACAAACGTAACACCTTAACACGTCATGCAGTTTCGGAGTCACCTAGTGCAG | 15100 fluorescence intensity (a.u.)
18 | ATAGTGGTTTTGGCTGACGTGGCGCCTACGTGGCTAATTTCGGAGTCACCTAGTGCAG | 19600 fluorescence intensity (a.u.)
19 | TTGAGATATAATTGCTACGTAAGTGCCACGTCAATGCCACCGGAGTCACCTAGTGCAG | 21400 fluorescence intensity (a.u.)
20 | TTAGCAACCTATCGTCATAGAGAGACCCAATGAACCCTTGCGGAGTCACCTAGTGCAG | 3860 fluorescence intensity (a.u.)
21 | ATCACATCAAAACTTTTCTACACATATAAACTTCTAACTTCGGAGTCACCTAGTGCAG | 27400 fluorescence intensity (a.u.)
22 | ACAAGAGCCAGCGCGGCGTGTGTGCGCGATTTCTCTCTTCCGGAGTCACCTAGTGCAG | 3210 fluorescence intensity (a.u.)
23 | CATAAATGAGATCCAGTGACGGCATGAGCATGTCCCAATTCGGAGTCACCTAGTGCAG | 24900 fluorescence intensity (a.u.)
24 | TCCGTTCTGTTTATGAATAACGGTCGAAAACGTAATAACCCGGAGTCACCTAGTGCAG | 46300 fluorescence intensity (a.u.)
25 | CGGCCGTGTTAAGCCTCTTCCAAAGTCAGCTGAGTTGTGCCGGAGTCACCTAGTGCAG | 5460 fluorescence intensity (a.u.)
26 | CGAGCCCACTCGAGGTGACTCACCTTGTTCCTCCACCAGTCGGAGTCACCTAGTGCAG | 18500 fluorescence intensity (a.u.)
27 | ATTGTTGACACTATGACTTTCTTACTTTGACCGCAATTTTCGGAGTCACCTAGTGCAG | 3720 fluorescence intensity (a.u.)

Row | Sequence | binding signal
28 | GATGTGACGTGATGTGATGGAAAGTTGGGAGTTGGGGAAACGGAGTCACCTAGTGCAG | 6040 fluorescence intensity (a.u.)
29 | CTTCTTTCCCGCACGCGCGGCTCGCGCATGCATGCACGATCGGAGTCACCTAGTGCAG | 15000 fluorescence intensity (a.u.)
30 | GAGTTTGATAGCTTAGCAGAAATAGTTTTGCTGACGTGGCCGGAGTCACCTAGTGCAG | 40700 fluorescence intensity (a.u.)
31 | TAGGTCTTCGTCCCACGTGGCATTGACGTGGCGCTTACGCCGGAGTCACCTAGTGCAG | 30000 fluorescence intensity (a.u.)
32 | CCACGGGCTACAAAGCACGCGCGTCACTCGCTCTCGCGGCCGGAGTCACCTAGTGCAG | 4390 fluorescence intensity (a.u.)
33 | TACTTTAAGTACATGTATTAGTCAGCTGATATATACCTCACGGAGTCACCTAGTGCAG | 4310 fluorescence intensity (a.u.)
34 | GCTAATTTGACTCGGTTTTCATCTGACGTGGCATTGACGTCGGAGTCACCTAGTGCAG | 41400 fluorescence intensity (a.u.)
35 | CGACAGCGGAACGTGAGCTCTGGGGCGACGACGGCGGCAACGGAGTCACCTAGTGCAG | 46800 fluorescence intensity (a.u.)
36 | GCGCTTGCGCCTGACCGCCGCGTGACGACATGTTGTCACCCGGAGTCACCTAGTGCAG | 6800 fluorescence intensity (a.u.)
37 | AAGAGTCGGGTTGTGCTGACCCAAAAGCACGACAGCCCATCGGAGTCACCTAGTGCAG | 3250 fluorescence intensity (a.u.)
38 | GGTAGTCTGAAGCCTGTTGGTTATCCTCCTGGGAGTGTTGCGGAGTCACCTAGTGCAG | 3220 fluorescence intensity (a.u.)
39 | GGCCGCGTGCGTGTGTCCAAACCTTCTCCACGCATTTCCTCGGAGTCACCTAGTGCAG | 4220 fluorescence intensity (a.u.)
40 | AATCGTGCTCGATTGACCTCACTAATTCATCCCTGTAACCCGGAGTCACCTAGTGCAG | 25700 fluorescence intensity (a.u.)
41 | TTGACAATGTGGTGCTACAGTAAATATTTGATAATGATGGCGGAGTCACCTAGTGCAG | 3330 fluorescence intensity (a.u.)
42 | AGATGGGCTTGAGAATGTGATGTCTCGTTTAATTGGGCCCCGGAGTCACCTAGTGCAG | 3310 fluorescence intensity (a.u.)
43 | AAGAGACCTGTTTATTAGCGTCACTGACAGTCGTTGTCACCGGAGTCACCTAGTGCAG | 3660 fluorescence intensity (a.u.)
44 | CAGTTGACCGCCACGTAGAACCTGTTCCTCCAGCTCACCACGGAGTCACCTAGTGCAG | 9340 fluorescence intensity (a.u.)
45 | CCTATTCCTTGTCACTATGACACCGTCATATATCTATGCACGGAGTCACCTAGTGCAG | 3420 fluorescence intensity (a.u.)
46 | GTGGTACACGCATGCTGACTAATTAAGACCGACAGAATCCCGGAGTCACCTAGTGCAG | 3390 fluorescence intensity (a.u.)
47 | CCAACCATGCTTCGCAGTTGTCACAGAACGTCAACAGTGCCGGAGTCACCTAGTGCAG | 3460 fluorescence intensity (a.u.)
48 | TTTACCATTGCGGGTGCTCTAATAGGTGGCATGCCATGCGCGGAGTCACCTAGTGCAG | 4740 fluorescence intensity (a.u.)
49 | AGCCTTGTCATGTAAACCTATCCTTTTGAGACACGTGCGTCGGAGTCACCTAGTGCAG | 5780 fluorescence intensity (a.u.)
50 | GCACCTCGTTAGGCTTCATGGTCATGGCTCGTCGCTGACGCGGAGTCACCTAGTGCAG | 6120 fluorescence intensity (a.u.)
51 | AAAGTTTCATGCCTGAGATGTTATGTTACGTGTCTATCCACGGAGTCACCTAGTGCAG | 7680 fluorescence intensity (a.u.)
52 | TATGTATGAATGACAACACCGCCACGTCAGCGCCACGTCACGGAGTCACCTAGTGCAG | 50400 fluorescence intensity (a.u.)
53 | TAGTGTTTGTTTTGGGTTGTGCTCAGCTTAGCTCTGGTGTCGGAGTCACCTAGTGCAG | 39800 fluorescence intensity (a.u.)
54 | GTCCCTATCACATCGGATGTTTGAACAAAACAGAATATACCGGAGTCACCTAGTGCAG | 45600 fluorescence intensity (a.u.)
